Source: PubChem BioAssay AID1159580 (chemical genetic matrix, 2015)
The campaign covered roughly 5,500 compounds. About 2,000 (36%) were called active. Not shown: some 18% with an inconclusive outcome. Cut-off read from the data, not from the text of the source: active = normalized growth mostly below about 0.91 (no sharp cut-off); inconclusive = no clear call, values can overlap the other calls; inactive = mostly above about 0.92. The list shows a part of the results.

Test: chemical genetic growth profiling, strain panel (AID 1159580);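 note: tested at 20 µM; growth read once vehicle control cultures reached saturation at 30 °C; 1 = growth at the plate median or of vehicle wells; lower values mean less growth of the strain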
Settings: S. cerevisiae deletion strains, growth OD

Measured: normalized growth

CC(C)CCCC(C)[C@H]1CCC2C3CC[C@@H]4C[C@H](O)CC[C@]4(C)C3CC[C@@]21C (stereo partly drawn)
inactive: locus YAL013W, strain DEP1, active compounds read low 1.04 | locus YBR021W, strain FUR4, active compounds read low 0.992 | locus YBR229C, strain ROT2, active compounds read low 1 | locus YCL029C, strain bik1, active compounds read low 1.02 | locus YDL035C, strain GPR1, active compounds read low 1.02 | locus YDL074C, strain BRE1, active compounds read low 1.01 | locus YDL101C, strain DUN1, active compounds read low 1.01 | locus YDL185W, strain tfp1, active compounds read low 1.02 | locus YDL192W, strain arf1, active compounds read low 1 | locus YDR101C, strain arx1, active compounds read low 0.991 | locus YDR162C, strain NBP2, active compounds read low 1.03 | locus YDR318W, strain mcm21, active compounds read low 1.01 | locus YDR388W, active compounds read low 1 | locus YDR502C, strain sam2, active compounds read low 0.999 | locus YEL061C, strain CIN8, active compounds read low 1 | locus YER110C, active compounds read low 1.01 | locus YER155C, strain BEM2, active compounds read low 1 | locus YER167W, strain BCK2, active compounds read low 1.02 | locus YGL078C, strain dbp3, active compounds read low 1 | locus YGL086W, strain mad1, active compounds read low 1 | locus YGL248W, strain PDE1, active compounds read low 1.01 | locus YGR135W, strain pre9, active compounds read low 1.01 | locus YGR252W, strain gcn5, active compounds read low 0.985 | locus YHR030C, strain SLT2, active compounds read low 1.01 | locus YHR079C, strain IRE1 (second series), active compounds read low 0.997 | locus YHR094C, strain hxt1, active compounds read low 1.01 | locus YHR129C, strain ARP1, active compounds read low 1 | locus YHR200W, strain rpn10, active compounds read low 1 | locus YIL066C, strain RNR3, active compounds read low 1.03 | locus YIL073C, strain SPO22, active compounds read low 1.03 | locus YIL125W, strain kgd1, active compounds read low 0.999 | locus YIR030C, strain dcg1, active compounds read low 1 | locus YJL095W, strain BCK1, active compounds read low 1.01 | locus YJL134W, strain LCB3, active compounds read low 1.01 | locus YJL168C, strain set2, active compounds read low 0.994 | locus YJL187C, strain SWE1 (second series), active compounds read low 1.01 | locus YJR043C, strain POL32, active compounds read low 1.01 | locus YJR075W, strain HOC1, active compounds read low 1 | locus YKL009W, strain mrt4, active compounds read low 1.02 | locus YKL068W, active compounds read low 1 | locus YKL085W, strain MDH1 (second series), active compounds read low 1.01 | locus YKL085W, strain MDH1, active compounds read low 1.01 | locus YKL190W, strain CNB1, active compounds read low 1.01 | locus YKR001C, strain vps1, active compounds read low 0.998 | locus YLR039C, strain RIC1, active compounds read low 1.06 | locus YLR058C, strain SHM2, active compounds read low 1 | locus YLR102C, strain apc9, active compounds read low 1 | locus YLR262C, strain YPT6, active compounds read low 1.06 | locus YLR268W, strain sec22, active compounds read low 0.999 | locus YLR330W, strain CHS5, active compounds read low 1.01 | locus YLR342W, strain FKS1 (second series), active compounds read low 1.01 | locus YLR371W, strain rom2, active compounds read low 1.02 | locus YLR418C, strain cdc73, active compounds read low 0.978 | locus YML016C, strain PPZ1, active compounds read low 1.01 | locus YML032C, strain rad52, active compounds read low 1 | locus YML124C, strain tub3, active compounds read low 1 | locus YMR078C, strain ctf18, active compounds read low 1 | locus YMR223W, strain ubp8, active compounds read low 1.01 | locus YMR307W, strain GAS1, active compounds read low 1.07 | locus YNL067W, strain RPL9B, active compounds read low 1.01 | locus YNL153C, strain GIM3, active compounds read low 1.01 | locus YNL233W, strain BNI4, active compounds read low 1.01 | locus YNL250W, strain rad50, active compounds read low 1 | locus YNL271C, strain bni1, active compounds read low 1.01 | locus YNL298W, strain CLA4, active compounds read low 1 | locus YNL307C, strain MCK1, active compounds read low 1.01 | locus YNL322C, strain KRE1, active compounds read low 1.01 | locus YNR052C, strain pop2, active compounds read low 0.999 | locus YOL006C, strain TOP1, active compounds read low 1.04 | locus YOL012C, strain htz1 0.869 | locus YOL147C, strain pex11, active compounds read low 0.991 | locus YOR061W, strain CKA2, active compounds read low 1.01 | locus YOR069W, strain VPS5, active compounds read low 1.01 | locus YOR136W, strain idh2, active compounds read low 0.994 | locus YOR144C, strain elg1, active compounds read low 0.987 | locus YOR184W, strain ser1, active compounds read low 0.989 | locus YOR316C, strain cot1, active compounds read low 1 | locus YPL055C, strain LGE1, active compounds read low 1.01 | locus YPR119W, strain clb2, active compounds read low 1 | locus YPR141C, strain kar3, active compounds read low 1.02 | locus YPR163C, strain tif3, active compounds read low 1.01 | locus YPR167C, strain met16, active compounds read low 1 | strain wtn01, active compounds read low 1
